Each structure is given as a SMILES string. This is part of a sample that, as a whole, favours compounds with a hit. Of some 83,000 tested, about 20% had one in any assay.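 Testing used 96-well plates and a 48-hour single-concentration exposure. Example: -40 means 40% of the starting cells died.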 A number with no mark means an inactive call. Activity calls are given as the source filed them. How the source made its calls: active means growth percent below 10; inactive means the rest.

What all share (experiment): NCI-60 one-dose screen, 48 h (100 = growth as untreated, 0 = no growth, -100 = all killed)
The subject of one test is SR leukemia. The settings on record: 10 µM unless noted.
The test system of a further test is RPMI-8226 leukemia. The settings on record: 10 µM unless noted.
The test system of the next test is OVCAR-5 ovarian. Conditions: 10 µM unless noted.
The next test concerns OVCAR-4 ovarian. The settings on record: 10 µM.
The test system of a further test is SK-OV-3 ovarian. The settings on record: 10 µM unless noted.
In another test the test system is IGROV1 ovarian. Conditions: 10 µM unless noted.
A further test has as its system OVCAR-3 ovarian. The settings on record: 10 µM unless noted.
The next test has as its system HS 578T breast. The settings on record: 10 µM unless noted.
Another test has as its system T-47D breast. Conditions: 10 µM unless noted.
In a further test the test system is MDA-MB-435 melanoma. The settings on record: 10 µM unless noted.
A further test concerns SW-620 colon. The settings on record: 10 µM unless noted.
For the next test, the system named is HCC-2998 colon. Conditions: 10 µM unless noted.
A further test deals with KM12 colon. The settings on record: 10 µM unless noted.
Another test relates to BT-549 breast. Conditions: 10 µM unless noted.
Another test relates to MCF7 breast. Conditions: 10 µM unless noted.
The subject of the next test is NCI/ADR-RES ovarian. The settings on record: 10 µM unless noted.
The subject of the next test is HCT-116 colon. The settings on record: 10 µM unless noted.

As to `CCOc1ccc2sc(NS(=O)(=O)c3ccc(N)cc3)nc2c1`, the growth in the test on SR leukemia was 95.4%; with RPMI-8226 leukemia, 96.5%; with OVCAR-5 ovarian, 109%; in the test with OVCAR-4 ovarian it was 105%; in the test with SK-OV-3 ovarian, 101%; in the test on IGROV1 ovarian it was 95.8%. For the same molecule, the growth was 115% in the test on OVCAR-3 ovarian; 106% in the test on HS 578T breast; 122% with T-47D breast; 107% in the test on MDA-MB-435 melanoma; 115% in the test with SW-620 colon; 107% with HCC-2998 colon. In addition, the growth in the test on KM12 colon was 105%.
For the molecule `Fc1cc2[nH]ncc2c2c3c(c(-c4cn[nH]c4C(F)(F)F)nc12)C1CCC3C1` (centres undefined), the growth is 5.5% (active) in the test on SR leukemia; 7.73% (active) in the test on RPMI-8226 leukemia; -7.74% (active) in the test on OVCAR-5 ovarian; 35% in the test with OVCAR-4 ovarian; -13% (active) in the test with IGROV1 ovarian; 10.6% in the test on OVCAR-3 ovarian. Also, the growth was -10.8% (active) in the test with HS 578T breast; 3.94% (active) with T-47D breast; -60.7% (active) with BT-549 breast; 22.8% in the test with MDA-MB-435 melanoma; 2.37% (active) in the test on SW-620 colon; 2.59% (active) in the test with MCF7 breast. For the same molecule, the growth in the test on HCC-2998 colon is 14.7%; in the test on KM12 colon it was 7.9% (active).
Turning to `O=C(Nc1ccc(Oc2ccc(F)cc2)c(Cl)c1)c1cnccn1`, the growth with SR leukemia is 49.3%; in the test with RPMI-8226 leukemia it was 80.4%; in the test with OVCAR-5 ovarian it was 81.1%; in the test with SK-OV-3 ovarian it was 100%; in the test with IGROV1 ovarian it was 62.6%; in the test with OVCAR-3 ovarian, 43.6%. Besides, the growth in the test with HS 578T breast is 62.4%; in the test on NCI/ADR-RES ovarian, 40.8%; in the test with T-47D breast it was 42.9%; in the test on BT-549 breast, 100%; with MDA-MB-435 melanoma, -2.8% (active); with SW-620 colon, 37%. The growth was 29.7% in the test with MCF7 breast, 58.7% in the test with HCT-116 colon, 76.3% with HCC-2998 colon and 27.5% in the test with KM12 colon.
For `COc1ccc(-c2c(C)nn3c(NCCN4CCOCC4)cc(C)nc23)cc1OC`, the growth in the test on SR leukemia is 79.8%; in the test with RPMI-8226 leukemia, 105%; in the test with OVCAR-5 ovarian, 94.3%; with SK-OV-3 ovarian it was 101%; in the test on IGROV1 ovarian, 117%; in the test with OVCAR-3 ovarian it was 103%. For the same molecule, the growth is 79% in the test on HS 578T breast; 99.8% in the test on NCI/ADR-RES ovarian; 88.2% in the test with T-47D breast; 93.3% in the test on BT-549 breast; 101% in the test with MDA-MB-435 melanoma; 99.4% in the test with SW-620 colon. Besides, the growth with HCT-116 colon is 90%; in the test on HCC-2998 colon, 104%.
With `COc1ccc(C2=C(c3cn(C)c4ccccc34)C(=O)OC2)cc1OC`, the growth in the test on SR leukemia was 29.1%; in the test on RPMI-8226 leukemia it was 40%; in the test on OVCAR-5 ovarian it was 64.9%; in the test with OVCAR-4 ovarian, 39.8%; with IGROV1 ovarian, 43.4%; in the test with OVCAR-3 ovarian, -8.6% (active). Besides, the growth with HS 578T breast was 22.5%; in the test with NCI/ADR-RES ovarian it was 22.7%; in the test with T-47D breast it was 23.8%; in the test with MDA-MB-435 melanoma it was -8.21% (active); in the test with SW-620 colon, 19.7%; in the test with MCF7 breast it was 18.8%. Also, the growth in the test with HCT-116 colon is 29.3%; with HCC-2998 colon, 65.9%; in the test with KM12 colon it was 26.4%.
As to `O=C(O)c1cccc(CN2CCN(c3cc4c(cc3F)c(=O)c(C(=O)O)cn4C3CC3)CC2)c1O`, the growth was 87.5% with SR leukemia; 103% with RPMI-8226 leukemia; 102% in the test on OVCAR-5 ovarian; 114% in the test on OVCAR-4 ovarian; 101% with SK-OV-3 ovarian; 101% in the test on IGROV1 ovarian. Besides, the growth with OVCAR-3 ovarian was 106%; in the test on HS 578T breast, 103%; in the test on NCI/ADR-RES ovarian, 101%; with T-47D breast, 96.6%; with MDA-MB-435 melanoma, 99%; in the test on SW-620 colon it was 102%. Besides, the growth in the test with MCF7 breast is 97.6%; in the test with HCT-116 colon, 104%; in the test on HCC-2998 colon, 105%; with KM12 colon it was 104%.
`COc1ccc(C2CC(c3ccc4ccccc4c3)=NN2c2nc(O)c(C3=c4cc(OC)ccc4=NC3=O)s2)cc1` (centres undefined): the growth with SR leukemia is -30.5% (active); in the test with RPMI-8226 leukemia it was 1.78% (active); in the test with OVCAR-4 ovarian it was -45.8% (active); in the test with IGROV1 ovarian it was -18.5% (active); with OVCAR-3 ovarian, -55.5% (active); in the test on HS 578T breast it was -7.14% (active). For the same molecule, the growth in the test with NCI/ADR-RES ovarian was 57%; in the test with T-47D breast, -72.7% (active); in the test with BT-549 breast it was -19.8% (active); in the test with MDA-MB-435 melanoma, -59.5% (active); in the test on SW-620 colon it was -42% (active); in the test with MCF7 breast it was -29.4% (active). Besides, the results for the growth with HCT-116 colon, in the test on HCC-2998 colon and in the test with KM12 colon were -64.5% (active), -70.4% (active) and -70.3% (active), respectively.
As for `Ic1ccc2[nH]cc(SSc3c[nH]c4ccc(I)cc34)c2c1`, the growth in the test on SR leukemia is 13.8%; in the test on RPMI-8226 leukemia it was 3.93% (active); in the test on OVCAR-5 ovarian, 42.7%; with OVCAR-4 ovarian, 25.3%; in the test on SK-OV-3 ovarian, -20.1% (active); in the test on OVCAR-3 ovarian, -9.35% (active). In addition, the growth in the test with HS 578T breast is 65.7%; in the test on NCI/ADR-RES ovarian, 7.06% (active); with T-47D breast it was 26.7%; in the test with MDA-MB-435 melanoma, 24.3%; in the test with SW-620 colon, 39.4%; in the test with MCF7 breast it was -29.4% (active). Moreover, the figures for the growth with HCT-116 colon, with HCC-2998 colon and in the test with KM12 colon were 10.1%, 4.84% (active) and 6.3% (active), respectively.
On to `C#C[C@]1(O)CC[C@H]2[C@@H]3CC=C4c5nc(Nc6ccc(OC)cc6OC)sc5CC[C@]4(C)[C@H]3CC[C@@]21C`, for which the growth was 5.67% (active) in the test on SR leukemia; -26.1% (active) with RPMI-8226 leukemia; 51.7% in the test on OVCAR-5 ovarian; 44.7% in the test on OVCAR-4 ovarian; 43.2% with IGROV1 ovarian; 26.4% in the test with OVCAR-3 ovarian. Moreover, the growth was -12.7% (active) with HS 578T breast; 50.3% in the test on NCI/ADR-RES ovarian; 22.3% in the test on T-47D breast; -16.7% (active) in the test on BT-549 breast; -4.22% (active) in the test on MDA-MB-435 melanoma; -12.8% (active) in the test on SW-620 colon. Moreover, the growth in the test on MCF7 breast is 4.51% (active); in the test with HCT-116 colon it was -21.1% (active); with HCC-2998 colon it was 29.8%; in the test on KM12 colon, -50.4% (active).

Values taken from PubChem BioAssay (NCI).
